Only some compounds are listed: those with a hit (about 2.8% of all), similar ones and a draw of the others.
PI5P4Ka inh – PI5P4K alpha (human) kinase inhibition | PI5P4Kalpha enzyme, ADP-Glo luminescence, 60 min; active compounds read low | P48426 | AID 652105 | max response, % | 1.2% of 330,000 active; active means max response of -50% or lower; inconclusive means between -30% and -50%; inactive means -30% or higher; further: value at the top dose of about 77 µM; on the % scale 0 is the no-effect control and ±100 the full control effect
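Compounds were pin-transferred onto PI5P4Kalpha and substrate in HEPES pH 7.4 buffer with EGTA, CHAPS and 5% DMSO. ATP (5 microM final) started the reaction, which ran 60 minutes at room temperature before ADP-Glo detection.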
WRN inhibitor – WRN helicase (human) inhibition; AID 651768; 0.46% of 360,000 active; WRN helicase unwinding, fluorescent forked duplex, kinetic; Potency, µM (top dose mostly 114 µM), for the others: top-dose activity change, negative = inhibition, hits mostly inhibitors; further: potency means the concentration at half of the fitted maximal effect; on the % scale 0 is the no-effect control and ±100 the full control effect; nearly all actives have a fitted effect of over 55% in size
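WRN at 20 nM final was preincubated with compound for 15 min at room temperature; reaction started with 100 nM forked duplex oligonucleotide carrying fluorophore and quencher plus 2 mM ATP (final). Unwinding followed kinetically by red fluorescence (ex 525/em 598 nm).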
POLB inh – DNA polymerase beta (human) inhibition; P06746; Pol beta primer extension/strand displacement, fluorescence kinetic; Potency, µM (titrated, usually from 114 µM), for inactives: top-dose activity change, negative = inhibition, hits mostly inhibitors; 1.3% of 340,000 active; AID 485314; further: potency means the concentration at half of the fitted maximal effect; on the % scale 0 is the no-effect control and ±100 the full control effect
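Values derive from four-parameter Hill fits of normalized kinetic data: reads at 0 and 10 min following addition of 50 nM substrate to 10 nM Pol beta preincubated 15 min with compound.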
Pol iota inh – blocks human DNA polymerase iota activity | Q9UNA4 | Pol iota fluorescent replication assay, 10 min | Potency, µM (titrated, usually from 115 µM), inactives show at the highest dose activity, negative = inhibition, hits mostly inhibitors | 1% of 390,000 active | AID 588590; further: potency means the concentration at half of the fitted maximal effect
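Pol iota at 10 nM preincubated 15 min with compounds at room temperature; reaction started with fluorescent substrate, 50 nM final. Fluorescence read kinetically at 0 and 10 min; buffer-only wells as negative control.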
Pol eta inh – blocks human DNA polymerase eta activity; AID 588591; Potency, µM (series often up to 114 µM), for the others: at the top dose activity change, negative = inhibition, most hits filed as inhibitors; Q9Y253; recombinant Pol eta, fluorescent DNA replication assay; 1.2% of 390,000 active; further: potency means the concentration at half of the fitted maximal effect; on the % scale 0 is the no-effect control and ±100 the full control effect
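Fluorescent replication assay: 50 nM final substrate added after a 15 min room-temperature compound preincubation with 10 nM enzyme. Signal taken at 0 min and again at 10 min.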
Pol kappa inh – DNA polymerase kappa (human) inhibition; purified Pol kappa, fluorescent DNA synthesis assay, 10 min; 0.53% of 400,000 active; Potency, µM (doses to about 107 µM), for the others: at the highest dose activity, negative = inhibition, actives largely listed as inhibitors; Q9UBT6; further: potency means the concentration at half of the fitted maximal effect; on the % scale 0 is the no-effect control and ±100 the full control effect
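First, compounds were pin-transferred onto 10 nM Pol kappa. After 15 min at room temperature, substrate was added to 50 nM final. Fluorescence was then measured kinetically at 0 and 10 min.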
Active calls of the source: *; ? = inconclusive; · = not tested or not shown; [ ] = dose if it differs, or a comment. Unless noted, the call rests on the fitted dose curve; in most records, active means well fitted curve in the direction sought with a large enough effect; inconclusive means small, poorly fitted or top-dose-only effect, or another doubt; inactive means no such curve, though single readings can be large; an effect the other way counts as inactive or inconclusive.

SMILES	PI5P4Ka inh	WRN inhibitor	POLB inh	Pol iota inh	Pol eta inh	Pol kappa inh
CC1=CC2=NC(=O)/C(=C\c3cccn3CCOc3ccccc3C)C(=N)N2O1	-3.4	-9.1%	-2.7%	?	-11.4%	-5.3%[60.1 µM]
Cc1ccc(/C=C2\NC(=S)NC2=O)cc1[N+](=O)[O-]	2.4	-12.5%	-0.5%	40.4%	-25.6%	-9.4%
Nn1cnnc1N/N=C/c1ccc(F)cc1	-3.0	2.3%[11.6 µM]	-5.3%	15.8µM*	-13.3%	5.9%
Cc1ccc(/C=C/C(=O)Nc2ccc(S(N)(=O)=O)cc2)o1	-54.4*	-3.2%	2.8%	?	-19.7%	-28.1%
CCc1ccc2c(c1)NC(c1ccc(F)cc1)=NC(c1ccncc1)=N2	·	·	21.8%	18.5%	-23.0%	6.1%
Cc1cccc(-n2c(O)c(C=Nc3ccccc3O)c3ccccc3c2=O)n1	-0.2	?	-32.4%	?	44.7µM*	?
COC(=O)C1[C@@H](OC)C(OC(=O)COc2ccc(OC)cc2)C[C@@H]2CN3CCc4c([nH]c5cc(OC)ccc45)[C@H]3C[C@H]12 (some centres undefined)	·	·	·	·	·	-3.8%[19.4 µM]
COc1ccc(NC(=O)CNC(=O)Cn2c(C)cc3ccccc3c2=O)c(OC)c1	-8.2	-16.3%	79.4µM*	116.5%	-15.6%	-19.9%
Cc1ccc2nc(-c3ccc(NC(=O)CSCC(=O)O)cc3)sc2c1	-2.2	-2.7%	-15.5%	1.9%	1.5%	-19.4%
O=c1[nH]c2ccccc2c(O)c1O	-96.3*	-1.8%	45.8%	?	5.6%	3.4%
CCn1c(SCC(=O)N/N=C/C=C/c2ccco2)nnc1-c1ccc(OC)cc1	1.2	-13.7%	25.1µM*	-10.3%	-6.3%	-9.9%
N/C(=N\OS(=O)(=O)c1ccccc1)c1ccncc1	-4.9	-2.2%	21.7%	20µM*	-5.1%	1.9%
O=C(O[C@@H]1OC2COC(=O)c3cc(O)c(O)c(O)c3-c3c(cc(O)c(O)c3O)C(=O)O[C@@H]([C@H]1O)[C@@H]2O)c1cc(O)c(O)c(O)c1	-101.5*	?	0.159µM*	?	-98.6%	-98.8%
O=C(N/C=C/c1ccco1)Nc1cccc(Cl)c1	?	0.2%[11.6 µM]	-15.1%	?	?	-41.8%
O=C(Cc1cccs1)Nc1cccc([N+](=O)[O-])c1	?	-31.3%[57.1 µM]	25.1µM*	?	?	-29.5%
Cc1ccc(-c2csc(NC(=O)c3c(C)noc3C)n2)cc1	5.9	-6.2%	·	-4.8%	-3.8%	-22.5%
Cc1ccc(OCC(=O)N/N=C/C=C/c2ccco2)cc1	-63.8*	-11.9%[11.6 µM]	-27.3%	15.8µM*	17.8µM*	?
CCCn1c(SCC(O)c2ccccc2)nc2ccccc21 (centres undefined)	·	·	-2.6%	-1.6%	-15.7%	-4.3%
N#Cc1c(N)n(-c2ccc(O)cc2)c2nc3ccccc3nc12	3.3	-5.7%	-18.9%	18.2%	-0.3%	-3.7%
Cc1ccc(O)c(C=Nc2cc(C)ccc2O)c1	-7.4	3.2%	5.6%	4.5%	5.1%	-13.2%
CC(=O)c1cccc(NC(=O)Cn2cc(C(=O)c3cccc(Cl)c3)c(=O)c3ccc(C)nc32)c1	·	·	15.0%	89.1µM*	-0.5%	-6.6%
Cc1cc(N2CCOCC2)ccc1/C=C1\NC(=O)N(CC(=O)Nc2ccc(F)cc2)C1=O	-4.8	-1.5%	32.0%	?	6.5%	-8.5%[60.1 µM]
Cc1ccccc1OCC(=O)NCC(=O)N/N=C/c1ccc(Br)o1	-6.2	-24.9%	?	-11.4%	25.1µM*	-5.1%
Cc1ccc(NC(=O)CCc2nc3cccnc3n2-c2ccccc2)cc1	·	·	4.7%	7.0%	-11.7%	-10.9%
Cc1ccc(S(=O)(=O)Oc2cccc(/C=N/Nc3ccc(C(=O)O)cc3)c2)cc1	-6.3	-14.5%	-9.2%	1.0%	79.4µM*	5.2%
Cc1cccc(CNC(=O)c2cc3cc(S(=O)(=O)N4CCCCC4)ccc3n2C)c1	·	·	-9.0%	15.0%	-3.8%	-3.0%[60.1 µM]
NNC(=O)c1cc2ccccc2cc1O	-52.4*	-8.1%	19.4%	-7.5%	-16.8%	-19.3%
Cc1ccccc1CSc1nnc2[nH]c(=O)cc(-c3ccccc3)n12	·	·	3.1%	-7.7%	0.5%	-5.1%[60.1 µM]
